# IP6K1 inh – inhibitors of human IP6K1 | IP6K1 kinase, ADP-Glo luminescence, 2 h; active compounds read low | Q92551 | activity change, % (series mostly up to about 58 µM) | actives 0.81% (n = 140,000); in the data active means activity change below about -25%; further: on the % scale 0 is the no-effect control and ±100 the full control effect
# Target sequence (Q92551 whole entry, looked up): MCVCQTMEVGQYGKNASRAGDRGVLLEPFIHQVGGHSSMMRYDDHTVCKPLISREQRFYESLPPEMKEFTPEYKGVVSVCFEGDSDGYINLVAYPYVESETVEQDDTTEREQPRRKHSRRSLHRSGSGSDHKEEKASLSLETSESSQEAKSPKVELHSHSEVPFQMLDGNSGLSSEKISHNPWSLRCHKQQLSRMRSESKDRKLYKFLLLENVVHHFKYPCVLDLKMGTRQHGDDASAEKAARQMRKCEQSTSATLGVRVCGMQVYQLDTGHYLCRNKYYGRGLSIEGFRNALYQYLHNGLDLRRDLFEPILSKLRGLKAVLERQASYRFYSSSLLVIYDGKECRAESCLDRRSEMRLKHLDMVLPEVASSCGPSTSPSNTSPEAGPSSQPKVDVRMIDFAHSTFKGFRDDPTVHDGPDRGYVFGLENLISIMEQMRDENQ
#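 ADP-Glo luminescence measures ADP made by human IP6K1 during a 2 h RT reaction with ATP/IP6 (mix at 1.3 mM/130 uM); top library doses 57.5 and 19.1 uM final.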
# KDM5B inhibitor – inhibitors of human KDM5B histone demethylase; actives 2.6% (n = 220,000); Q9UGL1; Potency, µM (doses to about 57.7 µM), hits mostly inhibitors; KDM5B demethylase, FDH-coupled NADH fluorescence (FDH is formaldehyde dehydrogenase); AID 1347165; further: potency means the concentration at half of the fitted maximal effect; 0% is about no effect; nearly all actives have a fitted effect of over 70% in size
#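 KDM5BΔAP (200 nM final) in 50 mM HEPES pH 7.5, 0.01% Tween-20 was preincubated 10 min at RT with compound over a concentration range. Substrate mix (H3K4me3 12.5 µM, α-KG 25 µM, Fe²⁺, ascorbate, NAD⁺, FDH) was added, and NADH fluorescence change over 30 min gave dose-response curves.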
# SNCA expr inh – reduces expression of the alpha-synuclein gene; HEK-293 SNCA-luciferase knock-in, luminescence, 24 h; Potency, µM (top dose mostly 57.2 µM), for inactives: at the highest dose activity change, negative = inhibition, actives largely listed as inhibitors; actives 0.17% (n = 140,000);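 further: potency means the concentration at half of the fitted maximal effect; plate controls were DMSO cells for no effect and cell-free wells for full effect; nearly all actives have a fitted effect of over 45% in size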
# SNCA viab count – cell viability loss counter-screen | Potency, µM (top dose mostly 57.1 µM), for inactives: at the highest dose activity change, negative = cytotoxicity, actives largely listed as cytotoxic | actives 0.12% (n = 150,000) | HEK-293-SNCA-luc viability, GF-AFC fluorescence, 24 h | AID 1671193;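 further: potency means the concentration at half of the fitted maximal effect; 0% = DMSO-treated cells and -100% = medium-only wells without cells; nearly all actives have a fitted effect of over 30% in size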
#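 Cytotoxicity counterscreen: after 24 h compound treatment of genome-edited SNCA-luciferase HEK-293 cells, live-cell protease substrate GF-AFC read by fluorescence after 30 min; activity scaled between DMSO (0%) and medium-only (-100%), curves Hill-fitted.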
# * hit, by the source's call; i = inactive; ? = inconclusive; . = no result shown; [ ] = dose if it differs, or a comment. Most compounds without a hit are left out; they make up all but 3% or so of the library. Unless noted, the call rests on the fitted dose curve; in most records, active means well fitted curve in the direction sought with a large enough effect; inconclusive means small, poorly fitted or top-dose-only effect, or another doubt; inactive means no such curve, though single readings can be large; an effect the other way counts as inactive or inconclusive.
SMILES,IP6K1 inh,KDM5B inhibitor,SNCA expr inh,SNCA viab count
N#Cc1cccc(-c2cn3c(n2)N(C(=O)Cc2ccsc2)CCC3)c1,9,32µM*,13%,8%
CC(C)Cc1cc(C(=O)N2C[C@H](C3CC3)[C@@H](N)C2)n(C)n1,-8,i,-17%,2%
CC(C)CNC(=O)N1CCC(Nc2cccnc2)C1 (stereo not drawn),7,?,1%,3%
CCCc1noc(-c2cccn3c(CNC(=O)Cc4c[nH]c5ccccc45)nnc23)n1,33,20µM*,37%,-10%
CC(C)=CCCC1(C)/C=C/C(OC(=O)C=C(C)C)C(C)(O)/C=C/C(=O)/C(CO)=C\C1 (stereo not drawn),2,.,.,13µM*
COCCN1Cc2ccc(NCC(C)C)nc2C(C)(C(=O)NC2CC2)C1 (stereo not drawn),21,32µM*,-22%[87.6 µM],-7%[87.6 µM]
CCC[C@@H](C=O)NC(=O)[C@H](CC(C)C)NC(=O)[C@H](CC(C)C)NC(=O)OCc1ccccc1,.,.,1.9µM*,?
Fc1ccccc1-c1cc2c(ccn2Cc2ccncc2)c(N2CCOCC2)n1,9,28µM*,-21%[87.6 µM],-14%[87.6 µM]
CC1CCN(CCNC(=O)C2CCN(CC(F)(F)F)CC2)CC1,.,i,.,.
Cc1cccc(CSc2nnc(CCCCCN)o2)c1,-18,i,14µM*,7%
CCOc1c(Cl)cc(C(=O)NC(C)Cn2cccn2)cc1OC (stereo not drawn),.,i,.,.
COc1ccc(CNC(=O)C2CCN(C(=O)c3ccc(-c4ccccc4OC)cc3)CC2)cc1,6,.,21%,?
CC(C)C(NC(=O)Cc1ccc2ccccc2c1)C(=O)O (stereo not drawn),.,i,.,.
Cc1ccc(-c2ccc3nnc(CNC(=O)C4CC4)n3n2)cc1,-2,14µM*,2%,-5%
CN(C)c1ccc(-c2nnc([C@H]3CCN(CC4CCCCC4)C3)o2)cc1,3,32µM*,-4%[87.6 µM],0%[87.6 µM]
O=C(NCc1cccs1)c1cc(Br)cn2ccnc12,1,40µM*,95%[87.6 µM],8%[87.6 µM]
CC1CCCCN1CCNC(=O)C1CCN(c2nc3cccnc3s2)CC1 (stereo not drawn),.,i,.,.
CCn1cc2c3c(cccc31)CN(C(=O)Cc1ccccc1C)CC2,23,?,4%,9%
CCn1c2c(c(=O)n3ncc(C(=O)Nc4cc(Cl)ccc4OC)c13)CN(Cc1ccc(OC)cc1)CC2,-14,?,?,-8%
COc1ccc(-c2cc(C(=O)NCC(C)C)c3c(C4CCNC4)nn(C)c3n2)cc1 (stereo not drawn),-4,79µM*,-24%,-8%
N#Cc1ccc2nc([C@H]3CCN(Cc4ccccn4)C3)[nH]c2c1,7,35µM*,-12%[87.6 µM],-7%[87.6 µM]
Cc1ccccc1C(=O)NC1CCN(c2ccc3nnc(-c4ccccc4)n3n2)CC1,-3,.,.,.
CCC(C(=O)NC12CC3CC(CC(C3)C1)C2)c1ccccc1 (stereo not drawn),.,i,.,.
OC[C@@H]1O[C@H](CNCc2cccc(Cl)c2)[C@H](N2CCN(c3ccccn3)CC2)[C@@H]1O,8,25µM*,5%,1%
CC(C)NC(=O)C[C@@H]1c2nc(NC(=O)c3ccc(C(C)(C)C)cc3)sc2C[C@@H]2[C@](C)(CO)[C@H](O)CC[C@]21C,-5,32µM*,15%,-10%
SMILES,IP6K1 inh,KDM5B inhibitor,SNCA expr inh,SNCA viab count
O=C1c2cc(N3CCOCC3)nc(-c3cnc4[nH]ccc4c3)c2CN1CC1CC1,-20,13µM*,10%[87.6 µM],-16%[87.6 µM]
COc1cc2c(cc1OC)C(C[C@H]1CN(S(=O)(=O)c3ccccc3)CC[C@H]1CC(=O)O)=NCC2,19,25µM*,1%,17%
COc1cccc(NC(=O)c2ccnc(-c3nnc4ccc(Nc5ccccc5)nn34)c2)c1,-15,i,-28%,?
Cc1cn2nc(C(=O)NCc3ccc(F)cc3)cc2c(N2CCSCC2)n1,-1,?,3%,-7%
CC1(CCCCN2CCOCC2)COc2ccc(C(=O)NCc3ccccc3)cc2N1 (stereo not drawn),-2,40µM*,-12%[87.6 µM],10%[87.6 µM]
CCCS(=O)(=O)N1CCc2n[nH]c(=O)n2CC1,-6,i,?,6%
COc1ccc(NC(=O)c2cc(NC(=O)C3CCC3)cc3nc(C)ccc23)cc1,7,25µM*,3%,-9%
Cc1noc(-c2ccc3c(c2)OCO3)c1C(=O)NCCCOC(C)C,13,?,-2%,-14%
CC(=O)N1CCc2c(c3ccccc3n2C)C1,3,25µM*,1%,3%
O=C1c2cc(N3CCOCC3)nc(-c3ccc(F)cc3)c2CN1Cc1ccccc1,8,35µM*,-10%[87.6 µM],0%[87.6 µM]
COCCN(C)C(=O)c1ccc2c(c1)NC(C)(COc1ccc3[nH]ccc3c1)CO2 (stereo not drawn),-11,i,37%[87.6 µM],-2%[87.6 µM]
Cn1ccc(C(=O)N[C@@H]2COCC[C@@H]2OCc2cscn2)cc1=O,-2,28µM*,-14%,2%
Cc1ccc(F)c(NC(=O)[C@@H]2COCC(=O)N2Cc2ccc(F)cc2)c1,-2,40µM*,?,4%
CC(C)CNC(=O)c1cc(C2CC2)nc2c1c(C1CCCN1)nn2C (stereo not drawn),0,79µM*,15%,8%
Cc1ccc(-c2nc(CSc3n[nH]c(N)n3)no2)cc1,.,i,.,.
O=C(NCc1cccnc1)c1nc(-c2cccc(F)c2)c2cnccn12,4,22µM*,1%,6%
O=C1Nc2ccccc2CN(Cc2ccc(Cl)cc2)C12CCNCC2,-3,i,-2%,-26%
CCC(CO)NC(=O)Nc1sc(C)c(C)c1C#N (stereo not drawn),.,i,.,.
Cc1ccccc1CN1CCc2nc(C(=O)Nc3ccccc3)oc2CC1,0,28µM*,-2%[87.6 µM],-10%[87.6 µM]
O=C(NCc1ccccn1)C1CCCN(c2nc3ncccc3o2)C1 (stereo not drawn),-7,35µM*,-4%[87.6 µM],-6%[87.6 µM]
O=C(c1nc(-c2ccc(F)cc2)c2cnccn12)N1CCN(c2ncccn2)CC1,1,25µM*,1%,-5%
CCc1ccc(C(=O)NCc2nnc3cc(-c4nc(C(C)C)no4)ccn23)cc1,-6,i,?,-30%
COc1ccc(-c2cc3c(ccn3C)c(C(=O)NCc3cccnc3)n2)cc1OC,0,35µM*,60%[87.6 µM],-20%[87.6 µM]
COc1ccccc1-c1cc2c(ccn2Cc2ccncc2)c(N2CCOCC2)n1,-5,?,-5%[87.6 µM],-10%[87.6 µM]
COc1ccc(-c2cc(N3CCC(NC(=O)c4ccc(Br)cc4)C3)n[nH]2)cc1 (stereo not drawn),7,11µM*,-10%,-9%
CC1(C(=O)NCCN2CCOCC2)CCCc2cnc(NCc3ccccc3)nc21 (stereo not drawn),2,35µM*,1%[87.6 µM],6%[87.6 µM]
Cc1ccccc1-c1nc2cnccn2c1NCCC(=O)N1CCCCC1,23,25µM*,117%,20%

# Bioassay records from PubChem.
